Bioassay records from PubChem BioAssay.
An excerpt weighted towards active compounds, which were near 3.8% of everything screened.
CBFb RUNX1 block = inhibitors of human CBF-beta and RUNX1 interaction | 230,000 tested, under 10 active | AID 1477 | AlphaScreen CBFb-His/RUNX1-biotin binding, biochemical | Potency, µM (highest dose often 59.8 µM), for inactives: at the top dose activity, negative = inhibition, actives largely listed as inhibitors; note: % of control where 0% means no effect
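CBF-beta (His) and RUNX1 (biotin), 30 nM each; 20 min preassociation; + compound, 15 min; + beads 50 ng each (Ni, streptavidin), 90 min; RT; AlphaScreen read.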
PLK1 PBD block = blocks phosphopeptide binding to human PLK1 polo-box domain; Potency, µM, for the others: max response, negative = inhibition, actives largely listed as inhibitors; Plk1 PBD binding of FITC phosphopeptide, fluorescence polarization; hit rate 2.8% among 360,000; P53350; note: potency is the fitted concentration of half-maximal effect; series mostly up to about 57 µM; % is set by controls: 0 for no effect and ±100 for the full control effect; nearly all actives have a fitted effect of over 65% in size
KCNH2 3.1 block = inhibitors of human KCNH2 3.1 potassium channel isoform; U2OS KCNH2 3.1, thallium flux FluxOr; hits give low values; activity change, % (tested at about 1.8 µM); hit rate 0.95% among 340,000;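 active = maximum activity change below -70%; inconclusive = maximum activity change from -70% to -50%; inactive = maximum activity change above -50%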;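 note: thallium influx rate constant from kinetic fluorescence after stimulation buffer; % is set by controls: 0 for no effect and ±100 for the full control effect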
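FluxOr-based Tl+ influx in U2OS cells transduced with KCNH2 3.1 virus; rate constants normalized to DMSO controls.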
hERG WT inh = inhibitors of human wildtype KCNH2 potassium channel. U2OS, BacMam KCNH2, thallium flux FluxOr; hits give low values. activity change, % at 1.84 µM. AID 720551. hit rate 0.37% among 340,000;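 active = maximum activity change below -70%; inconclusive = maximum activity change between -70% and -50%; inactive = maximum activity change above -50%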; note: % is set by controls: 0 for no effect and ±100 for the full control effect
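U2OS cells transduced with wild-type KCNH2 virus are loaded with FluxOr dye for 45 min, and thallium flux is measured in kinetic reads before and after stimulation buffer. Rate constants are normalized to DMSO controls.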
VDR inh = blocks the human vitamin D receptor | P11473 | VDR-SRC2-3 peptide fluorescence polarization, 2 h | Potency, µM, for the others: max response, negative = inhibition, actives largely listed as inhibitors | hit rate 0.93% among 400,000 | AID 504847; note: potency is the fitted concentration of half-maximal effect; % is set by controls: 0 for no effect and ±100 for the full control effect
Target sequence (P11473 whole entry, looked up): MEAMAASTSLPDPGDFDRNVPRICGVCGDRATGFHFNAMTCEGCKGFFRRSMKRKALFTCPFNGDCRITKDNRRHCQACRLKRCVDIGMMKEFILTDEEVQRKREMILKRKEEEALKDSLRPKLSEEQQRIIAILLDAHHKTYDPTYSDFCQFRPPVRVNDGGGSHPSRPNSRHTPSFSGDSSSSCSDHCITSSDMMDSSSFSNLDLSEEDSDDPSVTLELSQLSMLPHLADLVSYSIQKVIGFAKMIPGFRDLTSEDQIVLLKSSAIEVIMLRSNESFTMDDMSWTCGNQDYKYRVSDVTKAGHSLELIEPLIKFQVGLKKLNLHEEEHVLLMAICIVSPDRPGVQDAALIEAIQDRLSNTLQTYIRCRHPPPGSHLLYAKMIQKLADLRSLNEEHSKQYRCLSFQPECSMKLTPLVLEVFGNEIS
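Fluorescence polarization assay measuring small-molecule disruption of VDR binding to the coregulator peptide SRC2-3. Compounds were pin-transferred (23 nl) into the reagent mix and incubated 2 h at room temperature before reading.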
MBNL1 CUG block = MBNL1-poly(CUG) RNA binding inhibition. TR-FRET MBNL1-His/biotin-(CUG)12 binding, 665/545 ratio. Potency, µM (titrated, usually from 57.5 µM), inactives show at the highest dose activity change, negative = inhibition, hits mostly inhibitors. hit rate 0.036% among 280,000; active = well fitted inhibition curve with a large enough effect in the signal ratio, with a control signal flat, not every such curve was filed as active; inconclusive = small, poorly fitted or top-dose-only effect, or effect the other way, or a change in a side signal; inactive = no such curve, though single readings can be large or run the other way; the % refers to the signal ratio; note: potency is the fitted concentration of half-maximal effect; % is set by controls: 0 for no effect and ±100 for the full control effect
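Compound titration spanned 92 nM–58 uM against the MBNL1-His/biotin-(CUG)12 complex. After 60 min at room temperature with 5 nM streptavidin-XL665 and 0.055 ng/ul terbium anti-His, ratiometric 665/545 nm emission (Ex 340 nm) normalized to controls.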
* = called active by the depositor; ? = inconclusive; · = no result given; [ ] = dose if it differs, or a comment. Unless noted, calls come from the whole dose curve; as a rule, active = well fitted curve in the direction sought with a large enough effect; inconclusive = small, poorly fitted or top-dose-only effect, or another doubt; inactive = no such curve, though single readings can be large; an effect the other way counts as inactive or inconclusive.

SMILES	CBFb RUNX1 block	PLK1 PBD block	KCNH2 3.1 block	hERG WT inh	VDR inh	MBNL1 CUG block
O=C(c1ccc(OCCCc2cnc[nH]2)cc1)C1CC1	-1.5%	·	·	·	1.6%	·
Cc1cn(C2OC(COC(=O)c3ccccc3)C(OC(=O)c3ccccc3)C2OC(=O)c2ccccc2)c(=O)[nH]c1=O (stereo unspecified)	-2.0%	-10.7%	-11.8	-14.2	4.8%	7.2%
COc1cccc(OC)c1OCCCCN1CCC(Cc2ccccc2)CC1	8.1%	-4.1%	-70.7*	-7.6	12.5%	-7.3%
Cc1ccc(-c2csc(NC(=O)c3ccc4c(=O)n5c(nc4c3)CCCCC5)n2)cc1	-2.8%	-0.1%	-10.3	-76.6*	5.3%	-14.4%
CC1CCN(C(=O)c2ccc3c(c2)N(Cc2ccccc2F)C(=O)c2ccccc2S3(=O)=O)CC1	·	·	·	·	-19.0%	·
Cc1cccc(OCCCCNCc2ccccc2)c1	-5.8%	-9.0%	9.7	8.6	-1.3%	-7.9%
CC/C=C1/N=C2C(=O)N(C)C(=O)N=C2N(C)N1	·	·	·	·	-12.6%	·
O=C(CCC1CCCCC1)NCCN1C2=NC[C@H](Cc3ccc(O)cc3)N2C[C@H]1Cc1ccc(O)cc1	-16.3%	?	20.3	-0.1	0.1%	-12.4%
O=C1NN(c2ccccc2)C(=O)/C1=C\c1ccccc1	·	8.44µM*	13.1	7.3	?	-5.2%
Cc1ccc(C2C(=O)N(C3CCCCCC3)CC(=O)N2CCC2=CCCCC2)cc1 (stereo unspecified)	·	·	·	·	21.9%	·
COc1ccc(CC2(CO)CCN(C/C=C/c3ccccc3OC)CC2)cc1	1.3%	-10.3%	-109.4*	-90.0*	5.2%	-4.8%
COc1ccc(OC)c(C2CC(=O)NC(SC)=C2C#N)c1 (stereo unspecified)	-1.7%	-4.7%	-2.5	7.2	-7.8%	4.3%
Cc1ccc(S(=O)(=O)NN2C(=O)/C(=C\c3ccc(Cl)cc3)SC2=S)cc1	·	26.7µM*	7.6	32.9	-10.6%	-5.6%
CC(C(=O)NC1CC1)c1ncc(C(F)(F)F)cc1Cl (stereo unspecified)	1.1%	-3.7%	5.3	2.9	-16.7%	-3.2%
Cc1ccc(-n2nc3c(N4CCCC(C(=O)NCc5ccccc5C)C4)nnc(C)c3c2C)cc1 (stereo unspecified)	·	·	·	·	-4.7%	·
Cc1cc(NC(=O)CCNS(=O)(=O)c2cccc3nsnc23)ccc1Br	·	·	·	·	1.2%	·
COc1ccc(-c2c(C3C4C=CCC(C)C4C(=O)N3Cc3ccccc3)ccc3ccccc23)cc1OC (stereo unspecified)	-29.3%	·	·	·	-12.1%	·
CCCCc1cc2c(cn1)=C(OC(=O)c1ccc(Cl)nc1)C(C)(OC(=O)CC)C(=O)C=2 (stereo unspecified)	0.3%[13.1 µM]	·	·	·	·	·
Cc1ccc(S(=O)(=O)NN2C(=O)/C(=C/c3ccc(C(=O)O)cc3)SC2=S)cc1	·	-8.4%	2.8	10.9	?	?
CN(C)c1cccc(C(=O)N2CCC(c3c[nH]c4ccccc34)(c3c[nH]c4ccccc34)CC2)c1	·	·	·	·	0.3%	·
C/C=C/c1ccc(OCC(O)CNCCc2ccc(OC)cc2)c(OC)c1 (stereo unspecified)	·	-4.5%	-71.0*	2.8	13.6%	-7.5%
CC(C)NC(=O)Cn1ccc2cc(S(=O)(=O)N3CCCCCC3)ccc21	·	·	·	·	6.8%	·
CC(C)c1ccc(NC(=O)c2ccc(=O)n(Cc3ccccc3)c2)cc1	·	·	·	·	8.6%	·
Cn1c(N=NC(=O)c2ccccc2)c(O)c2ccccc21	?	26.7µM*	2.9	-2.9	?	·
CNc1ccc(S(=O)(=O)NCC(=O)NCCCc2ccccc2)cc1[N+](=O)[O-]	·	5.97µM*	6.8	7.2	?	?
SMILES	CBFb RUNX1 block	PLK1 PBD block	KCNH2 3.1 block	hERG WT inh	VDR inh	MBNL1 CUG block
COCCN=c1scc(-c2ccco2)n1/N=C/c1ccc(O)c(O)c1O	·	6.7µM*	12.8	1.4	-6.4%	14.2%
COc1cc(/C=C2\C(=O)N(c3ccc(NC(C)=O)cc3)N=C2c2ccccc2)ccc1O	-10.5%	23.8µM*	-3.6	-9.0	?	5.4%
CCCCC1CCC(C(=O)N2CC(=O)Nc3ccc(C)cc3C2c2ccc(F)cc2)CC1 (stereo unspecified)	·	·	·	·	8.9%	·
Cc1ccc(-n2ncc(C(=O)NCc3cccs3)c2C2CCN(C(=O)OC(C)(C)C)CC2)cc1	·	·	·	·	3.1%	·
CCOCCCNC(=S)N1CCC(C(=O)c2ccc3c(c2)OCCO3)CC1	2.1%	2.0%	-169.7*	2.4	14.1%	-5.1%
CCCCn1c(=N)n(CC(O)COc2ccc(C)cc2)c2ccccc21 (stereo unspecified)	1.4%	-1.9%	-90.2*	-83.3*	2.4%	-2.1%
